Compound activity from PubChem.
Pf growth 96h – P. falciparum growth inhibition at 96 hour, primary screen for plastid delayed-death inhibitors; P. falciparum luciferase reporter growth, 96 h; Potency, µM (titrated, usually from 28.7 µM), inactives show at the highest dose activity change, negative = inhibition, usual class: inhibitors; 320,000 compounds, 6.9% hits; AID 504834; further: potency means the concentration at half of the fitted maximal effect
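Luminescence readout: decreased luciferase signal marks inhibited growth of reporter-expressing P. falciparum in infected red cells (2% hematocrit, 0.05% parasitemia final), exposed to compound two generations (96 h, 37 C, 5% CO2).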
HCMV inh – blocks human cytomegalovirus replication; 410,000 compounds, 4.5% hits; HFF cells, HCMV-luciferase reporter, 72 h; hits give low values; activity change, negative = inhibition, % at 57.5 µM; in the data active means activity change below about -60%; inconclusive means no clear call, values can overlap the other calls; inactive means above about -39%
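Inhibition of viral replication was scored as loss of reporter luminescence in HFFs infected with HCMV-luciferase (MOI 1 PFU/cell) for 72 h; compounds tested at 2 doses, normalized to buffer and Salinomycin controls.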
Pf growth 48h – inhibits P. falciparum growth in the first generation, 48 h | P. falciparum luciferase growth in erythrocytes, 48 h | Potency, µM (titrated, usually from 28.7 µM), without a hit: at the highest dose activity change, negative = inhibition, most hits filed as inhibitors | 310,000 compounds, 5.9% hits; further: potency means the concentration at half of the fitted maximal effect
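Parasite viability was followed by luminescence of a genomically integrated firefly luciferase. Cultures held 0.1% parasitemia at 2% hematocrit (final), incubated under 5% CO2 at 37 C.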
HCV inh – HCV inhibition; Huh7.5.1 HCVcc-Cre infection, luciferase reporter, 44 h; Potency, µM (series often up to 41.8 µM), for inactives: at the top dose activity change, negative = inhibition, hits mostly inhibitors; 340,000 compounds, 3.4% hits; AID 651820; further: potency means the concentration at half of the fitted maximal effect
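A cell-based infection assay in which seeded cells (1,000 per well) receive test compound after 4 h, are inoculated with HCVcc-Cre at approximately 0.5 moi, and are incubated 44 h before luminescence detection.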
The depositor's hits bear a star; u = inconclusive; x = not tested or not shown; [ ] = remark or other dose. Shown are actives, neighbours in structure and some others; about 13% of the full set was active somewhere. Unless noted, the call rests on the fitted dose curve; in most records, active means well fitted inhibition curve with a large enough effect; inconclusive means small, poorly fitted or top-dose-only effect, or another doubt; inactive means no such curve, though single readings can be large or run the other way. On the % scale 0 is the no-effect control and ±100 the full control effect.

SMILES | Pf growth 96h | HCMV inh | Pf growth 48h | HCV inh
CC(CNC(=O)CCn1ccc2cc(S(=O)(=O)N3CCCC3)ccc21)c1ccccc1 (centres undefined) | 11.7µM* | 49.1 | u | -25.8%
CCC(C)NC(=O)CCC(=O)N1Cc2ccccc2Oc2ncccc21 (centres undefined) | x | 20.2 | x | x
COc1ccc(/C=N/c2nc3ccccc3n2CCN2CCCCC2)cc1OC | -26.7% | -63.9* | x | -3.3%
Cn1c(=O)c2c(nc(NCc3ccccc3)n2Cc2ccc(F)cc2)n(C)c1=O | 14.7µM* | x | u | -4.0%
COc1ccc(-c2csc3ncnc(NCCCO)c23)cc1 | u | -68.0* | -7.7% | u
CCc1ccc(-c2nc(SCC(=O)NCCOC)c(-c3ccc(C)cc3)[nH]2)cc1 | x | -29.5 | x | x
Cc1cccc(NC(=O)Cn2cc(C(=O)c3ccccc3)c3ccccc32)c1C | x | -66.6* | x | x
Cc1nnc(N2CCN(C(=O)NC(C)C)CC2)c2nn(-c3ccccc3)c(C)c12 | x | -13.5 | x | x
c1ccc(CN2C3=NCCCN3c3ccccc32)cc1 | 52.5% | -15.2 | 8.28µM* | u
Cc1cc2nc(C3CCN(Cc4nnnn4Cc4cccs4)CC3)[nH]c2cc1C | -2.4% | 18.7 | u | 11.2µM*
O=C(Nc1cc(F)ccc1F)c1ccc2c(c1)nnn2C1CCCC1 | x | 36.5 | x | x
Nc1cc(=O)[nH]c(SCc2nnnn2-c2ccc(Cl)cc2)n1 | 0.208µM* | -9.4 | 12.2% | -5.6%
O=C(N/N=C/c1ccc(-c2ccc(S(=O)(=O)Nc3ncccn3)cc2)o1)c1cc2ccccc2cc1O | x | -101.4* | u | -8.5%
COc1cccc(F)c1C(C[N+](=O)[O-])c1c(N)n(C)c(=O)n(C)c1=O (centres undefined) | 13.1µM* | -99.6* | u | 7.94µM*
O=C(c1cccs1)c1cn(CCOc2ccc(F)cc2)c2ccccc12 | x | 36.8 | x | x
CCOC(=O)c1c(NC(=O)COc2ccccc2C#N)sc2c1CC(C)(C)NC2(C)C | 5.22µM* | u | 11.7µM* | x
O=C(CSc1nnc(-c2cccs2)n1-c1ccccc1)N1CCCC1 | 9.28µM* | -19.0 | 1.5% | 10.3%
COCCCNC(=O)C1CCC(Cn2c(=O)c3sccc3n(C)c2=O)CC1 (centres undefined) | x | 9.4 | x | x
COc1ccc(CNCC(O)(c2ccc(Cl)cc2)c2ccc(Cl)cc2)cc1OC | 1.47µM* | 17.7 | 2.08µM* | 12.6µM*
COc1ccc(NC(=O)C2CC(c3ccc(OC)c(OC)c3)=NO2)cc1OC (centres undefined) | 13.1µM* | 0.8 | -4.2% | u
Cc1ccccc1OCC(=O)Nc1nnc(S(=O)(=O)N2CCCCCC2)s1 | x | 1.7 | x | x
CCOC(=O)C1CCN(C(=O)Cn2ncc3c4ccccc4n(Cc4ccc(F)cc4)c3c2=O)CC1 | x | 7.0 | x | x
O=C(c1ccc(Br)o1)N1CCN(c2ccc(F)cc2)CC1 | x | -35.2 | -21.5% | -1.7%
O=S(=O)(c1ccccc1)c1nnn2c1nc(NC1CCCCC1)c1sccc12 | x | -19.1 | x | x
COc1cc(C(=O)NC2Cc3ccccc3C2)ccc1OC1CCN(C(C)=O)CC1 | u | 32.7 | u | -25.7%
SMILES | Pf growth 96h | HCMV inh | Pf growth 48h | HCV inh
CC(=O)c1ccc(NC(=O)c2ncn(-c3ccccc3)n2)cc1 | x | 67.3 | x | x
CCCn1c2ccccc2c2nc3ccccc3nc21 | x | -16.5 | u | u
Cc1cccc(Oc2nc(CN3CCOCC3)nc3sc4c(c23)CCCC4)c1 | u | -34.5 | 10.4µM* | -2.5%
COC(=O)C(c1ccccc1)(c1cn(C)c2ccccc12)C(Nc1ccc(OC)cc1)c1ccccc1 (centres undefined) | x | -5.1 | x | x
O=C(O)Cn1c2c(c3ccccc31)CCCC2 | 225.9% | 52.7 | 2.3% | 25.2%
O=C1CCc2cc(S(=O)(=O)NCCCC(=O)N3CCN(Cc4ccc5c(c4)OCO5)CC3)ccc2N1 | 13.1µM* | -10.1 | -45.6% | 3.6%
COc1ccc(Cl)cc1NC(=O)CC(=O)Nc1cc(Cl)ccc1OC | 7.9% | -26.0 | u | -6.1%
CCOc1ccc(OCC)c(S(=O)(=O)n2ccnc2C)c1 | u | -2.6 | 139.5% | 2.6%
COc1ccc(CNCc2c(C(=O)O)n(Cc3ccc(F)cc3)c3cc(C)ccc23)cc1OC | x | -67.6* | x | x
O=C(NN=C1CCCC1)c1[nH]c2ccc(Br)cc2c1-c1ccccc1 | u | -90.6* | 0.0% | -11.0%
COc1ccc(/C=C/c2ccc3cccc(O)c3n2)c(OC)c1OC | -14.9% | -93.5* | 2.5%[0.00184 µM] | -57.2%
CN(C)CCN1C(=O)c2ccccc2C1=O | 34.6% | -16.3 | 29.3% | 25.1%
O=C(COC(=O)c1cccc(Br)c1)NCCNC(=O)COC(=O)c1cccc(Br)c1 | 0.415µM* | 17.5 | 0.465µM* | 12.9%
Cc1onc(-c2ccccc2Cl)c1C(=O)NCc1nc(-c2ccc(C(F)(F)F)cc2)no1 | u | -30.7 | u | u
Cc1ncsc1C(=O)N1N=C2/C(=C/c3ccccc3)CCCC2C1c1ccccc1 (centres undefined) | u | 56.4 | u | u
COc1ccc(N2CCN(C(c3cc4cc(C)ccc4[nH]c3=O)c3nnnn3Cc3ccccc3)CC2)cc1 (centres undefined) | 3.7µM* | 78.9 | x | -26.9%
CCCNC(=O)C(=O)NCC(c1ccc2c(c1)OCO2)N1CCOCC1 (centres undefined) | x | 0.0 | x | x
Cc1[nH]c2ccccc2c1C(=O)COC(=O)c1ccccc1O | x | 10.2 | x | 11.2µM*
CCNC1CCC(Nc2ccnc3cc(Cl)ccc23)CC1 (centres undefined) | x | 5.0 | x | 12.6µM*
COc1cccc(NC(=O)Cn2c(=O)n(Cc3ccc4c(c3)OCO4)c(=O)c3oc4ccccc4c32)c1 | x | -20.0 | x | x
CC(C)c1ccc(NC(=O)[C@H](Cc2c[nH]c3ccccc23)NC(=O)[C@@H]2Cc3ccccc3CN2)cc1 | u | x | u | 4.47µM*
COc1ccc2c(c1)c1c(c(=O)n(-c3cccc(Cl)c3)c(=O)n1CC(=O)NCC1CCCO1)n2C (centres undefined) | x | -0.6 | x | x
CCCCNC(=S)N(C)/N=C/c1c(C)[nH]c2ccccc12 | 11.7µM* | 57.9 | u | -9.9%
Cc1cc(C)c(NC(=O)Cn2c(=O)nc(-c3ccccc3)c3cc(Cl)ccc32)c(C)c1 | x | -8.6 | x | x
CC(=O)CSc1nc(-c2ccccc2)[nH]c1S(=O)(=O)c1ccc(C)cc1 | x | -10.9 | x | x
N/C(=N\OC(=O)c1ccc2ccccc2c1)c1ccc(Br)cc1 | 293.3% | -17.7 | 13.1µM* | 2.4%
CC(C)C(c1nnnn1C(C)(C)C)N1CCC(Cc2ccccc2)CC1 (centres undefined) | 50.9% | u | 9.28µM* | -25.7%
COc1ccc(-c2nn(-c3ccccc3)cc2/C=N/Nc2ccc3ccccc3n2)cc1OC | 2.33µM* | -25.7 | 2.62µM* | 10µM*
